In the library only some 2.8% were active in any assay of this set; here they are far more common.
GLP-1R agonist: agonists of human GLP-1 receptor; P43220; HEK293 GLP-1R CRE-luciferase, luminescence, 4-6 h; cells express a hypersensitive GLP-1R form; Potency, µM (top dose mostly 45.6 µM), hits mostly activators; hit rate 0.007% among 380,000; AID 624172
Target sequence (P43220 whole entry, looked up): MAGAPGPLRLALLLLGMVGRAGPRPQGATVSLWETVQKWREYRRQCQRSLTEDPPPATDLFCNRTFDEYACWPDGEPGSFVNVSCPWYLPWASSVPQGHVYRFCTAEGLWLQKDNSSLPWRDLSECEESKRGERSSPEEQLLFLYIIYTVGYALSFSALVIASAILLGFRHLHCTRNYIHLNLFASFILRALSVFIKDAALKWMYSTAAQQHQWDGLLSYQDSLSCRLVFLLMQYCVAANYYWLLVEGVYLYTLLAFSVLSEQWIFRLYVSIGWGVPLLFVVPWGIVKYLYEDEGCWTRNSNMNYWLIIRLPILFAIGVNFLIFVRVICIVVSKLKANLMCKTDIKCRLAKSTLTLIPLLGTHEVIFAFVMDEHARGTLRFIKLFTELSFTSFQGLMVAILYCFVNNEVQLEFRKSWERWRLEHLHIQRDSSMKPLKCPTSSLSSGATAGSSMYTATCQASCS
GLP1R cytotox: cytotoxic in the GLP-1 receptor inverse agonist counter-screen. HEK293 cAMP-luciferase reporter cells, luminescence, 24 h. Potency, µM (titrated, usually from 38.3 µM), actives largely listed as inhibitors. hit rate 0.13% among 410,000. AID 624418;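 further: loss of luciferase light is scored as toxicity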
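Here, cytotoxicity is scored as loss of luminescence. The MLSMR collection was tested on cells seeded in medium containing 10% Nu serum, with a 24 hr compound exposure preceded by 12 hours of culture.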
Mito fusion yeast: mitochondrial division inhibition or fusion activation. hit rate 0.23% among 320,000. Potency, µM (highest dose often 46.1 µM), usual class: activators. AID 485298. S. cerevisiae fusion-defective mutant growth rescue, CellTiterGlo 48 h; further: nearly all actives have a fitted effect of over 45% in size
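S. cerevisiae fusion-defective temperature-sensitive mutants (e.g. fzo1-1, mgm1-5) grown 48 h at 37C in YPEG (ethanol/glycerol non-fermentable) medium with 23 nl compound per well; growth rescue read as CellTiterGlo luminescence.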
BRCA1 expr up: increases BRCA1 expression. hit rate 1.1% among 380,000. Potency, µM (doses to about 46.1 µM), hits mostly activators. AID 624202. MCF7-BRCA1-FFLuc reporter, luminescence, 48 h; response scale: scaled: vehicle 0%, 10 µM genistein 100%; further: nearly all actives have a fitted effect of over 80% in size
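48 h compound treatment of MCF7-BRCA1-FFLuc cells (phenol-red free MEM, 37 °C), then 15 min with luciferase substrate and luminescence imaging.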
GLP-1R inv ag: inverse agonists of human GLP-1 receptor; P43220; HEK293 GLP-1R CRE-luciferase, luminescence, 24 h; GLP-1R form is constitutively active; Potency, µM (series often up to 38.3 µM), hits mostly inhibitors; hit rate 1.6% among 410,000; AID 624417; further: nearly all actives have a fitted effect of over 55% in size
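Stable HEK293 clone (constitutively active GLP-1R + cAMP-response luciferase); 200 cells/uL plated, 12 h pre-culture, compound 24 hr, 37 deg C/5% CO2; detection reagent 12 min RT; luminescence.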
Of the large screens only hits and unclear results are named; the others gave an inactive call. The call rests on the fitted dose curve; in most records, active means well fitted curve in the direction sought with a large enough effect; inconclusive means small, poorly fitted or top-dose-only effect, or another doubt; inactive means no such curve, though single readings can be large; an effect the other way counts as inactive or inconclusive.

COCc1cn(-c2nc3ccccc3s2)nn1	BRCA1 expr up 11µM (no result: Mito fusion yeast)
O=C(CSc1ccccc1)Nc1nccs1	none
CC(C)c1ccc(NC(=O)C2CC3CCC2C3)cc1 (configuration not stated)	BRCA1 expr up 6.31µM, GLP-1R inv ag inconclusive
CCOC(=O)c1c(C)[nH]c(C(C)=NNC(=O)c2cccs2)c1C	BRCA1 expr up 2.8µM (no result: Mito fusion yeast)
O=C(N/N=C/c1ccc(N2CCOCC2)s1)c1ccccc1Br	none
CN(C)c1ccc(N2C(=O)CC(Sc3ccccc3C(=O)O)C2=O)cc1 (configuration not stated)	none
Cc1c(C(=O)NCCSCc2c(F)cccc2Cl)cnn1-c1ccc(Cl)cc1	GLP-1R inv ag 10µM
Cc1ccc(N(Cc2ccc(C(=O)Nc3c(C)n(C)n(-c4ccccc4)c3=O)cc2)S(C)(=O)=O)cc1C	Mito fusion yeast inconclusive
O=C(Nc1ccc(N2CCOCC2)c(Cl)c1)c1ccccc1F	BRCA1 expr up inconclusive
COC(=O)c1ccc(Cn2nnc3sc4c(c3c2=O)CCCC4)cc1	none (no result: GLP-1R agonist, Mito fusion yeast, BRCA1 expr up)
CCOC(=O)c1cnn2c(C)cc(-c3ccc(F)cc3)nc12	BRCA1 expr up 2.8µM
O=C(O)CCCCNCc1ccccc1	none
Cc1ccc(-c2nn(-c3ccccc3)cc2CO)cc1	BRCA1 expr up 7.94µM
O=C(CSc1nnc(-c2ccccc2)o1)N1CCCC1	none
Cc1cccc(N2CCN(S(=O)(=O)c3ccc(-c4cnc(C5CC5)o4)cc3)CC2)c1C	GLP-1R inv ag 11.2µM (no result: GLP-1R agonist, Mito fusion yeast)
COCc1ccc(CN2CCC(N3CCC(C(=O)N4CCCC4)CC3)CC2)o1	none
FC(F)(F)c1cccc(CN2CCC(c3cc(-c4cccs4)n[nH]3)CC2)c1	GLP1R cytotox inconclusive, GLP-1R inv ag 6.3µM
CC1(C)OC(C(O)(c2ccccc2)c2ccccc2)[C@@H](C(O)(c2ccccc2)c2ccccc2)O1 (some centres not stated)	none
COC(=O)C1=C(C)NC(=O)C1(Nc1nccs1)C(F)(F)F (configuration not stated)	none
CC(=O)c1cccc(OCc2cc(C(=O)NCCC3=CCCCC3)no2)c1	BRCA1 expr up 3.16µM, GLP-1R inv ag inconclusive
Cc1nn(C2CCS(=O)(=O)C2)c(C)c1CN(C)C(=O)c1ccc(S(=O)(=O)N(C)C)cc1 (configuration not stated)	none (no result: Mito fusion yeast)
Cc1ccc(OCC(=O)N2CCc3ccccc32)cc1	BRCA1 expr up inconclusive, GLP-1R inv ag inconclusive
Cc1cc(OCCCCCNCCO)cc(C)c1Cl	GLP1R cytotox inconclusive
O=C(Cc1ccc(S(=O)(=O)N2CCCCC2)cc1)NCc1ccc(Cl)cc1	GLP-1R inv ag 7.1µM
CC(/C=N/NC(=O)Cc1cccs1)=C\c1ccccc1	BRCA1 expr up inconclusive
CC(C)c1ccc(N(CC(=O)NCCc2ccccc2)C(=O)c2csnn2)cc1	GLP-1R inv ag inconclusive
Cc1ccc(Sc2ncccc2COC(=O)Nc2c(C)cccc2C)cc1	GLP-1R inv ag 7.9µM
Cc1cc(/C=C2\SC(=S)N(Cc3ccco3)C2=O)c(C)n1-c1ccccc1	GLP-1R inv ag 2.2µM
Cc1cc(C(=O)O/N=C(\N)c2ccc(C(C)(C)C)cc2)no1	BRCA1 expr up 2.5µM
COc1ccccc1NS(=O)(=O)c1cc(C(=O)NC2CCN(Cc3ccccc3)CC2)ccc1C	GLP-1R inv ag inconclusive (no result: Mito fusion yeast)
CC(C)Cn1nc(C(=O)N2CCc3ccccc32)c2ccccc2c1=O	GLP-1R inv ag 11µM
Brc1ccccc1OCCCOc1cccc2cccnc12	BRCA1 expr up 8.9µM, GLP-1R inv ag inconclusive
COc1ccc(OCCn2cc(C(=O)c3ccco3)c3ccccc32)cc1	GLP-1R inv ag inconclusive (no result: GLP-1R agonist, Mito fusion yeast, BRCA1 expr up)
Cc1ccc(N2C(=O)c3ccccc3C2Nc2ccccc2)nc1 (configuration not stated)	GLP-1R inv ag inconclusive
CCOC(=O)c1c(-c2ccccc2)oc2ccc(O)c(CN3CCN(C)CC3)c12	GLP1R cytotox inconclusive, GLP-1R inv ag 3.16µM
CCCOC(=O)C1C2C=CC(C2)C1C(=O)OCC(=O)c1ccccc1 (configuration not stated)	none
COc1ccc(Nc2nc3ccccc3s2)cc1	BRCA1 expr up 5.01µM, GLP-1R inv ag inconclusive
C=CCSc1n[nH]c(-c2ccc(OCCC)cc2)n1	GLP1R cytotox inconclusive, BRCA1 expr up 3.5µM
S=C1NC[C@H](CC2CCCCC2)N1CCc1cccc2ccccc12	GLP-1R inv ag 7.9µM
COc1ccc(NC(=O)COC(=O)c2c3c(nc4ccccc24)CCCC3)cc1Cl	GLP1R cytotox inconclusive, GLP-1R inv ag 3.55µM
N/C(=N\OC(=O)COc1ccc(Cl)cc1Br)c1ccncc1	BRCA1 expr up 2.5µM
Cc1cc(C)c(C(=O)COC(=O)CN2C(=O)NC3(CCCC3)C2=O)cc1C	none (no result: Mito fusion yeast)
O=C(NC1CCCC1)C(c1ccco1)N(C(=O)c1ccco1)c1ccccc1 (configuration not stated)	none
CCN(CC)C(=O)C1=C(C)N(Cc2ccc(F)cc2)C(=O)C(CC(=O)NC(c2ccccc2)c2ccccc2)C1 (configuration not stated)	GLP-1R inv ag 11µM (no result: Mito fusion yeast)
O=C(c1ccc(Cl)cc1)C1CCN(Cc2ccccc2)CC1	GLP-1R inv ag inconclusive
CN(Cc1ccccc1)C(=O)CN1C(=O)COc2ccc(S(=O)(=O)N3CCCC3)cc21	none
COc1ccc(C(=O)N/N=C/c2ccc(OC)c(COc3ccc(F)cc3)c2)cc1	GLP-1R inv ag 10µM
COc1ccc(CCNC(=O)c2ccc3c(c2)nc2n3CCCCC2)cc1OC	none (no result: GLP-1R agonist, Mito fusion yeast, BRCA1 expr up)
Cc1cccc(C)c1C(O)c1ncc(-c2ccc(Cl)cc2)[nH]1 (configuration not stated)	GLP-1R inv ag inconclusive (no result: Mito fusion yeast)
Cc1ccc2c(c1)COc1c3ccc(C(=O)NCC4CC4)cc3nn1-2	BRCA1 expr up inconclusive
CC(C)(CO)NCC(O)COc1ccc2c(c1)CCC2 (configuration not stated)	GLP-1R inv ag inconclusive
Cc1cc(/C=N/NC(N)=S)c(C)n1-c1ccc(Br)cc1	GLP1R cytotox inconclusive, GLP-1R inv ag inconclusive
